# Measured values: PubChem BioAssay (NCATS)
# Inconclusive results are not listed. Calls of active or inactive are those of the source. Calls follow the shape of the dose curve; as a rule, active = well fitted inhibition curve with a large enough effect; inconclusive = small, poorly fitted or top-dose-only effect; inactive = flat fitted curve, though single readings scatter.
# Test system: P93_24
# Assay: qHTS profiling for inhibitors of Plasmodium falciparum proliferation (AID 504749);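 also: 0% = DMSO vehicle and full inhibition = artemisinin control; nearly all actives have a fitted effect of over 60% in size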
# Details: P. falciparum in erythrocytes, SYBR Green DNA, 72 h; series mostly up to 28.7 µM; activity, negative = inhibition: at the top concentration
# Summary of the method: (§1)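 Quantitative HTS: compounds pinned into medium, infected erythrocytes added (0.3% parasitemia, 2.5% hematocrit), 72 h culture at 37 C under 5% CO2. Saponin/Triton lysis with SYBR Green I, overnight RT, then fluorescence read.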
row,Structure (SMILES),"activity, negative = inhibition"
1,CS(=O)(=O)c1ccc(C2=C(c3ccccc3)C(=O)OC2)cc1,-5.61% (inactive)
2,NS(=O)(=O)c1cc(Cl)c(Cl)c(S(N)(=O)=O)c1,-19.2% [at 12.8 µM] (inactive)
3,COc1ccnc(CS(=O)c2nc3ccc(OC(F)F)cc3[nH]2)c1OC (configuration not stated),0.133% (inactive)

# Test system: P94_40
# Assay: as above
# Details: P. falciparum in erythrocytes, SYBR Green DNA, 72 h; series mostly up to 28.7 µM; activity, negative = inhibition: at the top concentration
# Summary of the method: as §1
row,Structure (SMILES),"activity, negative = inhibition"
1,CS(=O)(=O)c1ccc(C2=C(c3ccccc3)C(=O)OC2)cc1,-11.3% (inactive)
2,NS(=O)(=O)c1cc(Cl)c(Cl)c(S(N)(=O)=O)c1,-8% [at 12.8 µM] (inactive)
3,COc1ccnc(CS(=O)c2nc3ccc(OC(F)F)cc3[nH]2)c1OC (configuration not stated),-13.5% (inactive)

# Test system: PAD
# Assay: as above
# Details: P. falciparum in erythrocytes, SYBR Green DNA, 72 h; series mostly up to 28.7 µM; activity, negative = inhibition: at the top concentration
# Summary of the method: as §1
row,Structure (SMILES),"activity, negative = inhibition"
1,CS(=O)(=O)c1ccc(C2=C(c3ccccc3)C(=O)OC2)cc1,-5.13% (inactive)
2,NS(=O)(=O)c1cc(Cl)c(Cl)c(S(N)(=O)=O)c1,1.57% [at 12.8 µM] (inactive)
3,COc1ccnc(CS(=O)c2nc3ccc(OC(F)F)cc3[nH]2)c1OC (configuration not stated),-9.31% (inactive)

# Test system: PC15
# Assay: as above
# Details: P. falciparum in erythrocytes, SYBR Green DNA, 72 h; series mostly up to 28.7 µM; activity, negative = inhibition: at the top concentration
# Summary of the method: as §1
row,Structure (SMILES),"activity, negative = inhibition"
1,CS(=O)(=O)c1ccc(C2=C(c3ccccc3)C(=O)OC2)cc1,6.05% (inactive)
2,NS(=O)(=O)c1cc(Cl)c(Cl)c(S(N)(=O)=O)c1,-17.4% [at 12.8 µM] (inactive)
3,COc1ccnc(CS(=O)c2nc3ccc(OC(F)F)cc3[nH]2)c1OC (configuration not stated),4.46% (inactive)

# Test system: PC49
# Assay: as above
# Details: P. falciparum in erythrocytes, SYBR Green DNA, 72 h; series mostly up to 28.7 µM; activity, negative = inhibition: at the top concentration
# Summary of the method: as §1
row,Structure (SMILES),"activity, negative = inhibition"
1,CS(=O)(=O)c1ccc(C2=C(c3ccccc3)C(=O)OC2)cc1,7.69% (inactive)
2,NS(=O)(=O)c1cc(Cl)c(Cl)c(S(N)(=O)=O)c1,9.61% [at 12.8 µM] (inactive)
3,COc1ccnc(CS(=O)c2nc3ccc(OC(F)F)cc3[nH]2)c1OC (configuration not stated),4.33% (inactive)

# Test system: SC27B
# Assay: as above
# Details: P. falciparum in erythrocytes, SYBR Green DNA, 72 h; series mostly up to 28.7 µM; activity, negative = inhibition: at the top concentration
# Summary of the method: as §1
row,Structure (SMILES),"activity, negative = inhibition"
1,CS(=O)(=O)c1ccc(C2=C(c3ccccc3)C(=O)OC2)cc1,-11.7% (inactive)
2,NS(=O)(=O)c1cc(Cl)c(Cl)c(S(N)(=O)=O)c1,3.02% [at 12.8 µM] (inactive)
3,COc1ccnc(CS(=O)c2nc3ccc(OC(F)F)cc3[nH]2)c1OC (configuration not stated),-10.9% (inactive)

# Test system: TAB109
# Assay: as above
# Details: P. falciparum in erythrocytes, SYBR Green DNA, 72 h; series mostly up to 28.7 µM; activity, negative = inhibition: at the top concentration
# Summary of the method: as §1
row,Structure (SMILES),"activity, negative = inhibition"
1,CS(=O)(=O)c1ccc(C2=C(c3ccccc3)C(=O)OC2)cc1,-3.07% (inactive)
2,NS(=O)(=O)c1cc(Cl)c(Cl)c(S(N)(=O)=O)c1,5.35% [at 12.8 µM] (inactive)
3,COc1ccnc(CS(=O)c2nc3ccc(OC(F)F)cc3[nH]2)c1OC (configuration not stated),1.71% (inactive)

# Test system: TAB113
# Assay: as above
# Details: P. falciparum in erythrocytes, SYBR Green DNA, 72 h; series mostly up to 28.7 µM; activity, negative = inhibition: at the top concentration
# Summary of the method: as §1
row,Structure (SMILES),"activity, negative = inhibition"
1,CS(=O)(=O)c1ccc(C2=C(c3ccccc3)C(=O)OC2)cc1,3.95% (inactive)
2,NS(=O)(=O)c1cc(Cl)c(Cl)c(S(N)(=O)=O)c1,-10.8% [at 12.8 µM] (inactive)
3,COc1ccnc(CS(=O)c2nc3ccc(OC(F)F)cc3[nH]2)c1OC (configuration not stated),-9.17% (inactive)

# Test system: TAB165
# Assay: as above
# Details: P. falciparum in erythrocytes, SYBR Green DNA, 72 h; series mostly up to 28.7 µM; activity, negative = inhibition: at the top concentration
# Summary of the method: as §1
row,Structure (SMILES),"activity, negative = inhibition"
1,CS(=O)(=O)c1ccc(C2=C(c3ccccc3)C(=O)OC2)cc1,6.1% (inactive)
2,NS(=O)(=O)c1cc(Cl)c(Cl)c(S(N)(=O)=O)c1,7.13% [at 12.8 µM] (inactive)
3,COc1ccnc(CS(=O)c2nc3ccc(OC(F)F)cc3[nH]2)c1OC (configuration not stated),-9.19% (inactive)
